Measurements taken from PubChem BioAssay AID720526 (National Center for Advancing Translational Sciences (NCATS), 2013).
Results filed as inconclusive are left out. Where a call stands in place of a potency, no number is given. Calls of active or inactive are those of the source. The call rests on the fitted dose curve; in most records, active means well fitted activation curve with a large enough effect; inconclusive means small, poorly fitted or top-dose-only effect; inactive means no such curve, though single readings can be large or run the other way.
Potency means the concentration at half of the fitted maximal effect.

Test: qHTS Assay for NPC1 Promoter Activators: Hit Validation Using Renila Luciferase Read-Out for NPC1
Details: Huh7 NPC1 promoter-luciferase reporter, luminescence, 24 h; series mostly up to 76.9 µM
Text: Niemann Pick Type C (NPC) is a rare neurodegenerative lipidosis that is characterized by lipid storage in the endosomal/lysosomal system. Treatment modalities for this devastating disease are currently non-existent due to the severe obstacles associated with accessing the central nervous system with proteins or genes. The majority of mutations causing NPC disease are missense mutations that are distributed throughout the length of the NPC1 protein, with the most prevalent being the I1061T allele. Although NPC1 mutant proteins may be functional, they are typically trapped in the ER due to misfolding. […] We have developed and optimized a cell based renilla luciferase reporter assay in 1536 well format for the identification of up-regulators of the mutant Rab9 promoter. This assay presents data on the validation of hits from the primary screen, which used a firefly luciferase read-out. NIH Chemical Genomics Center [NCGC] NIH Molecular Libraries Probe Production centers Network [MLPCN] MLPCN Grant: MH089375 Assay Submitter (PI): Yiannis A. Ioannou
Huh7 cells stably expressing NPC promoter-luciferase will be seeded at 1,500 cells/well in 5 uL in 1,536-well white opaque plates with 23 nL/well of compound in DMSO solution. The assay plates will be incubated at 37 deg C for 24 hours, after which 3 uL/well BriteLite plus luciferase detection reagent mixture (Perkin Elmer) will be added. Luminescence signal will be measured in a ViewLux plate reader (Perkin Elmer) after a 10 minute incubation at the room temperature.
In the case of COc1cccc(NC(=O)CN2C(=O)CSc3ccc(S(=O)(=O)N4CCC(C)CC4)cc32)c1, the Potency is reported as “inactive”.
For Cc1ccc(C(=O)Nc2ccc(N3CCN(C)CC3)nc2)cc1, the Potency was “inactive”.
For CCOc1cc(C(=O)N=c2sccn2C)ccc1OC(F)F, the Potency was “inactive”.
With CCOC(=O)c1csc(COc2ccc(OC)cc2)n1 the Potency was “inactive”.
In the case of O=C(c1cccc(Oc2ccc([N+](=O)[O-])cc2)c1)N1CCOCC1, the Potency is reported as “inactive”.
With Cc1nnc2n(c1=O)N=C(c1ccc(Cl)cc1)CS2 the Potency was “inactive”.
In the case of COc1ccccc1NC(=S)NCc1ccc(Cl)cc1, the Potency is reported as “inactive”.
For O=C(CSc1ncccn1)Nc1cccc2ccccc12, the Potency was “inactive”.
With COc1ccc(OC)c(S(=O)(=O)N2CCN3CCCC3C2)c1 (stereo not given) the Potency was 32.8 µM (active).
In the case of O=C(NC(=S)Nc1ccc(CN2CCCCC2)cc1)c1cc2ccccc2o1, the Potency is reported as “inactive”.
In the case of NCCOc1ccccc1-c1ccccc1, the Potency is reported as “inactive”.
In the case of COCc1cc(C)nc(N/N=C/c2ccc(-c3ccc(Cl)cc3[N+](=O)[O-])o2)c1C#N, the Potency is reported as “inactive”.
With CC1CCCN(C(=S)Nc2ccc(Nc3ccccc3)cc2)C1 (stereo not given) the Potency was “inactive”.
With Cc1ccccc1NC(=O)CSc1ccc(-c2cccnc2)nn1 the Potency was “inactive”.
With COc1ccc(-n2c(N)c(C(=O)NCc3ccco3)sc2=S)cc1 the Potency was “inactive”.
In the case of O=[N+]([O-])c1cnccc1Nc1ccc(F)cc1, the Potency is reported as “inactive”.
With COc1ccc(-n2cc(-c3ccc(Cl)cc3)[nH]c2=S)cc1 the Potency was “inactive”.
In the case of C=CCc1ccc(OCCOCCNCCOC)c(OC)c1, the Potency is reported as “inactive”.
In the case of CC(C)CC(=O)N1CCN(c2ccc(NC(=O)c3ccco3)cc2)CC1, the Potency is reported as “inactive”.
For COc1ccc(S(=O)(=O)NC(C(=O)NCCc2ccccn2)C(C)C)cc1 (stereo not given), the Potency was “inactive”.
For Cc1ccc(NC(=O)c2c(O)c3ccccc3n(C)c2=O)nc1, the Potency was “inactive”.
In the case of O=C(CSc1nnc(-c2ccc([N+](=O)[O-])cc2)o1)Nc1ccccn1, the Potency is reported as “inactive”.
With COc1ccc(NC(=O)CN(C)C(=O)c2ccc(=O)[nH]c2)cc1 the Potency was “inactive”.
With COc1ccc([N+](=O)[O-])cc1COc1ccc2c(-c3ccccc3)cc(=O)oc2c1 the Potency was 1.46 µM (active).
With O=S(=O)(c1cccs1)N1CCN(c2ncccn2)CC1 the Potency was “inactive”.
With COCC1CCN(C(=O)c2ccc3oc(Cc4ccccc4)nc3c2)C1 (stereo not given) the Potency was “inactive”.
In the case of NC(=O)COC(=O)c1ccc2noc(-c3ccccc3)c2c1, the Potency is reported as “inactive”.
With CN(C)C(=O)[C@H]1C[C@H]1[C@@H](O)[C@H](CO)NC(=O)[C@H](COCc1ccccc1)NC(=O)OC(C)(C)C the Potency was “inactive”.
For O=C(NCCSCc1c(F)cccc1Cl)c1ccc(CN2CCOCC2)cc1, the Potency was “inactive”.
For Cc1ccc(NC(=O)COC(=O)C2C3CC4OC(=O)C2C4C3)cc1Cl (stereo not given), the Potency was “inactive”.
With Cc1ccccc1NC(=O)Cc1nc(COC(=O)CC(C)c2ccccc2)cs1 (stereo not given) the Potency was “inactive”.
For CC1CC(C)CN(CC(=O)N2CCOCC2)C1 (stereo not given), the Potency was “inactive”.
For O=C(C[N+]1(CC#Cc2ccccc2)CCCCC1)c1ccccc1, the Potency was “inactive”.
For CCOC(=O)c1cc2sccc2n1CC(=O)N1CCCc2ccccc21, the Potency was “inactive”.
For O=C(NNC(=O)C1COc2ccccc2O1)c1ccccc1O (stereo not given), the Potency was “inactive”.
For COc1cccc(C(C(=O)NC2CCCC2)N(CCC(C)C)C(=O)CCC(=O)Nc2cc(C)on2)c1 (stereo not given), the Potency was “inactive”.
For Nc1ccccc1C(=O)N/N=C1/C2CN3CCN(C2)CC1(Cc1ccccc1)C3, the Potency was “inactive”.
For CC(C)(C)C(=O)NC(=S)Nc1ccccc1F, the Potency was “inactive”.
With CCOc1ccc(CNC(=O)C2CCCN(S(C)(=O)=O)C2)cc1OC (stereo not given) the Potency was “inactive”.
For CCCNC(=O)C1CCN(S(=O)(=O)c2ccc3[nH]c(=O)ccc3c2)CC1, the Potency was “inactive”.
